The full list was thinned out, with hits kept by preference.
HIV RNase H inh-1: blocks HIV-1 RNase H cleavage of RNA/DNA duplex; RT-RNase H RNA/DNA duplex cleavage, fluorescence; inhibition, % at 10 µM; P04585; actives 1.9% (n = 65,000); in the data active = inhibition above about 50%
RmlCD inh mix: mixture blocks RmlC and RmlD coupled enzyme activity; inhibition, % at 5.5 µM; AID 1532; RmlC/RmlD coupled enzyme inhibition, 384-well mixture HTS; actives 0.39% (n = 110,000); in the data active = inhibition above about 30%, passing the limit was not always enough; inconclusive = no clear call, values can overlap the other calls
HIV RNase H inh-2: confirmation of HIV-1 reverse transcriptase RNase H inhibitors. shares compounds with HIV RNase H inh-1. Recombinant RT RNase H, fluorescent RNA/DNA duplex cleavage. inhibition, % at 10 µM. actives 39% (n = 1,000); in the data active = inhibition above about 48%; inconclusive = no clear call, values can overlap the other calls
An asterisk follows results filed as active; ? = inconclusive; . = no result shown.

SMILES | HIV RNase H inh-1 | RmlCD inh mix | HIV RNase H inh-2
CCNC(=O)c1sc(=S)n(-c2ccc(C)cc2)c1N | . | 17.5 | .
COc1cc(-c2nnc(SCc3cc(=O)oc4cc(O)c(O)cc34)o2)cc(OC)c1OC | . | -2.7 | .
CN1/C(=C/C(=O)c2cccs2)Sc2ccccc21 | . | -15.2 | .
Cc1sc(-n2c(C)ccc2C)c(C#N)c1C | 65.1* | 6.7 | ?
O=C(CCc1ccc(Oc2cc([N+](=O)[O-])cc([N+](=O)[O-])c2)cc1)N1CCCCC1 | . | -12.7 | .
Cc1ccc(C(=O)Nc2nc(-c3cccnc3)cs2)o1 | . | -10.3 | .
COc1ccccc1CNC(=O)c1nn(-c2ccc(C)cc2)c(=O)c2c1c1ccccc1n2C | . | -21.1 | .
O=P(O)(CN1CCCCC1)C1CCCCC1O (stereo unspecified) | -8.1 | . | .
CCOC(=O)c1c(C2COc3ccccc3O2)csc1NC(=O)c1ccco1 (stereo unspecified) | 96.7* | -33.3 | 54.2*
COc1nc2c(C)cccc2cc1-c1noc(-c2ccncc2)n1 | 0.5 | . | .
CCOC(=O)Cn1c(=O)oc2cc(S(=O)(=O)NCc3cccs3)ccc21 | -4.8 | -14.5 | .
Oc1ccc(/C=C/c2nc(-c3ccccc3O)n(-c3ccccc3)n2)cc1 | . | -27.1 | .
CCC(C)n1ncn(-c2ccc(N3CCN(c4ccc(OCC5COC(Cn6cncn6)(c6ccc(Cl)cc6Cl)O5)cc4)CC3)cc2)c1=O (stereo unspecified) | 72.7* | 57.4 | 37.0
CCOC(=O)N1CC=C2C(C#N)=C(N)C(C#N)(C#N)[C@H](c3cccs3)C2C1 (stereo partly specified) | . | 8.2 | .
N#Cc1c(-c2ccco2)c2c([nH]c1=S)CCCC2 | 82.0* | -4.8 | 36.1
COC(=O)c1ccc2c(=O)n(Cc3ccco3)c(SCC(=O)Nc3ccccc3Cl)nc2c1 | 86.5* | 10.1 | 67.1*
CC1(C)CC(=O)C(C=NCC2CCN(C(=O)Nc3ccccc3)CC2)=C(O)C1 | -7.3 | . | .
N=c1c(C(=O)NC2CCCCC2)cc2c(=O)n3ccccc3nc2n1CCN1CCOCC1 | -56.5 | . | .
NC(=O)CC(NC(=O)Cc1cccc2ccccc12)c1ccc(NCCc2ccccc2F)c([N+](=O)[O-])c1 (stereo unspecified) | . | -3.3 | .
Cc1ccc(C2C(C#N)=C(N)SC(N)=C2C#N)cc1 | 66.9* | . | 26.1
Cc1ccc(/C=c2\sc3nc(-c4ccco4)nn3c2=O)o1 | 29.6 | -11.9 | .
CCCOC(=O)/C(C(N)=NCc1ccccc1)=C(\O)OCCC | -65.1 | -7.7 | .
COc1ccc(-c2cc(C(=O)Nc3ccccc3SC)no2)cc1OC | 91.2* | 3.4 | 3.6
CCOc1cc(S(=O)(=O)NCc2ccccn2)ccc1Cl | . | -5.3 | .
COc1ccc(CCNS(=O)(=O)c2cccc(C(=O)O)c2)cc1OC | -8.9 | . | .
SMILES | HIV RNase H inh-1 | RmlCD inh mix | HIV RNase H inh-2
COc1cc(C2c3c(oc4ccc(Cl)cc4c3=O)C(=O)N2Cc2ccco2)cc(OC)c1OC (stereo unspecified) | 29.2 | . | .
CCOC(=O)[C@@H]1[C@H]2COc3ccccc3[C@@H]2N2C(=O)N(c3cccc(F)c3)C(=O)[C@]12C | . | -13.4 | .
CNC(=O)c1cc2c(=O)n3cc(C)ccc3nc2n(Cc2ccco2)c1=N | -16.7 | . | .
Cc1c(NC(=O)C(C)Sc2nc3ccccc3c(=O)n2CCO)c(=O)n(-c2ccccc2)n1C (stereo unspecified) | 0.4 | -2.4 | .
COC(=O)C(N)Cc1ccc(O)c(O)c1 (stereo unspecified) | . | 21.9 | .
CSc1ccc(C2C(C#N)=C(N)Oc3c2ccc(=O)c2c(C)oc(C)c32)cc1 (stereo unspecified) | 61.1* | 2.8 | 66.9*
Cc1cc(C(=O)CSc2nnc(-c3ccc(OC(F)F)cc3)o2)c(C)n1Cc1cccs1 | 78.6* | 1.2 | 67.5*
CCOC(=O)C1Nc2c(F)cc(C)cc2C2C=CCC12 (stereo unspecified) | . | 5.5 | .
CCCCn1c2nc3ccccc3nc2c2c(=N)oc(C)nc21 | -10.1 | . | .
COc1nc(-c2ccc(Cl)cc2)ccc1-c1noc(-c2ccncc2)n1 | 63.9* | . | 47.6
CCOc1cc(NC(=O)CC(C)C)c(OCC)cc1NC(=O)CCn1nnc2ccccc21 | . | -11.0 | .
COc1cccc(C(=O)Nc2ccc(-c3nc4ccccc4o3)c(O)c2)c1 | 66.1* | -159.6 | 24.1
Oc1ccc(C=Nc2ccc3ncccc3c2)c(O)c1 | 53.1* | 11.9 | 42.7
O=C(NCCCn1ccnc1)C(Cc1ccccc1)N1C(=O)c2ccccc2C1=O (stereo unspecified) | 54.9* | -1.1 | 34.7
COc1ccc(N2C(=O)CC(Sc3nnc(-c4ccccc4)o3)C2=O)cc1 (stereo unspecified) | -1.2 | -2.4 | .
COc1ccc[nH]c1=O | 2.6 | -2.0 | .
CC1(C)CC(=O)C(C(c2ccco2)C2C(=O)CC(C)(C)CC2=O)C(=O)C1 | 69.4* | -16.2 | 31.6
Cc1cccc(-c2nsc(SCC(=O)Nc3cc(C)on3)n2)c1 | 69.6* | -7.0 | 48.2
Cc1cccc(-c2csc(NC(=O)c3cnccn3)c2C(=O)OC(C)C)c1 | . | 5.1 | .
Oc1ccc(C(c2nnnn2C2CCCC2)N2CCc3ccccc3C2)cc1 (stereo unspecified) | 11.0 | -5.5 | .
CCOc1ccc(-c2nn3c(-c4ccccc4)nnc3s2)cc1 | 87.2* | -8.8 | 17.2

Assay outcomes from PubChem.
